Data reported in the supplement of paper PMC7057948, “A genome-wide approach for identification and characterisation of metabolite-inducible systems” (Nature Communications, 2020).

system: HpdA/P_H16_RS24175 L-tyrosine biosensor (pEH158); test: relative induction of RFP reporter vs primary effector (background-corrected); higher = stronger activation of the biosensor; conditions: inducer concentration 5 mM; 6 h; Cupriavidus necator H16; minimal medium + 0.4% gluconate
Procedure: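 C. necator H16 strains, each carrying one of 21 transcription factor/inducible promoter–mRFP biosensor plasmids, were grown in minimal medium in 96-well plates (robotic platform). Each was exposed to 46 structurally or metabolically related compounds at 5 mM at 30 °C. OD-normalised RFP fluorescence was read 6 h later and expressed as relative induction (%) = 100 × (FL compound − FL uninduced)/(FL primary inducer − FL uninduced); mean of n=4.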
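Note: RFP excited at 585 nm with emission read at 620 nm, culture medium blanks subtracted from fluorescence and absorbance prior to normalisation.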

Compound | relative induction of RFP reporter
NCCS(=O)(=O)O [taurine] | -0.19%
O=C(O)[C@@H](O)[C@@H](O)[C@H](O)[C@@H](O)C(=O)O [glucarate] | -0.0077%
Oc1ccccc1O [catechol] | 0.0942%
CC(N)CC(=O)O (stereo not given) [3-aminobutanoate] | -0.135%
O=C(O)CNC(=O)c1ccccc1 [N-benzoylglycine] | -0.186%
Oc1ccc(O)cc1 [hydroquinone] | 0.0801%
O=C(O)C(O)C(=O)O [tartronic acid] | -0.0907%
Cn1c(=O)c2c(ncn2C)n(C)c1=O [caffeine] | 0.103%
O=C(O)c1ccc(O)cc1 [4-hydroxybenzoate] | -0.0931%
OC[C@@H](O)[C@@H](O)[C@H](O)[C@H](O)CO [D-mannitol] | -0.117%
O=C(O)C1=CCCCC1 [cyclohexene-1-carboxylate] | 0.0248%
O=c1cc[nH]c(=O)[nH]1 [uracil] | -0.0253%
O=C(O)c1c(O)cccc1O [2,6-dihydroxybenzoate] | 0.0687%
Oc1ccccc1 [phenol] | -0.0814%
O=C(O)C1CCCC1 [cyclopentane-1-carboxylate] | 0.108%
NC(C(=O)O)c1ccccc1 (racemic) [D,L-2-phenylglycine] | 0.0147%
NC(=O)CC[C@H](N)C(=O)O [L-glutamine] | -0.216%
O=CC(=O)O [glyoxylate] | -0.0503%
CCCC(=O)O [butyric acid] | -0.166%
O=C(O)/C=C/C(=O)O [fumarate] | -0.0945%

Compound | relative induction of RFP reporter
O=C(O)/C=C\C=C/C(=O)O [cis,cis-muconate] | 0.00769%
O=C(O)C1=C[C@@H](O)[C@@H](O)[C@H](O)C1 [shikimate] | 0.167%
O=S(=O)(O)CCO [isethionate] | -0.112%
NCCc1ccc(O)c(O)c1 [dopamine] | -0.023%
O=C(O)C[C@H](O)C(=O)O [L-malate] | -0.0258%
CCC(=O)O [propanoate] | -0.0944%
NCC(O)C(=O)O (stereo not given) [3-amino-2-hydroxypropanoate] | -0.0973%
N[C@@H](Cc1c[nH]c2ccccc12)C(=O)O [L-tryptophan] | 0.00902%
O=c1[nH]cnc2nc[nH]c12 [hypoxanthine] | -0.0963%
N[C@@H](CC(=O)O)C(=O)O [L-aspartate] | -0.107%
C[C@H](O)C(=O)O [L-lactate] | -0.188%
O=C(O)c1cc(=O)c2ccccc2[nH]1 [kynurenate] | -0.151%
O=C(O)CC(CC(=O)O)C(=O)O [tricarballylate] | -0.173%
O=C(O)CC(=O)C(=O)O [oxaloacetate] | -0.115%
Oc1cccc(O)c1 [resorcinol] | -0.0108%
O=C(O)CCC(=O)O [succinate] | -0.126%
O=C(O)c1cccnc1 [nicotinate] | -0.141%
O=C(O)C(O)c1ccccc1 (stereo not given) [mandelic acid] | 0.0552%
Cn1cnc2c1c(=O)[nH]c(=O)n2C [theobromine] | 0.0337%
NCC(N)C(=O)O (stereo not given) [2,3-diaminopropanoate] | 0.123%
